Assay results published in PubChem BioAssay (NCI).
About 79,000 compounds went through this panel and 15% of them were active in at least one assay; those are over-represented in the sample as a whole. The source made the active and inactive calls. Rule as the data show it: active = growth inhibition above about 70%; inactive = the rest.

Tests used:
[1] = NCI Yeast Anticancer Drug Screen. Data for the rad52 strain (AID 147);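 also: 0% = growth of vehicle-treated control cultures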; conditions: S. cerevisiae rad52 mutant growth inhibition, hits give high values
How it was run: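 The repair-mutant yeast strain was incubated with compounds, then growth was read and inhibition derived relative to vehicle.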

[2] = NCI Yeast Anticancer Drug Screen. Data for the wt1 strain (AID 149);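 also: 0% = growth of vehicle-treated wt1 cultures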; conditions: S. cerevisiae wt1 strain (SPY 50644) growth inhibition, hits give high values
How it was run: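 Readout: yeast growth inhibition, normalised to vehicle controls, in the wt1 strain exposed to test compounds.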

[3] = NCI Yeast Anticancer Drug Screen. Data for the rad50EPP+ strain (AID 151);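 also: 0% = growth of vehicle-treated control cultures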; conditions: S. cerevisiae rad50 mutant strain, hits give high values
How it was run: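 Vehicle-normalised growth inhibition; rad50EPP+ yeast strain, altered in DNA damage repair, compound-treated.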

[4] = NCI Yeast Anticancer Drug Screen. Data for the mgt1 strain (AID 153); conditions: S. cerevisiae mgt1 mutant growth inhibition, hits give high values
How it was run: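 Vehicle-normalized growth inhibition is determined in mgt1 yeast, a strain selected for a defined alteration in DNA repair or cell cycle control.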

[5] = NCI Yeast Anticancer Drug Screen. Data for the rad50 strain (AID 155);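 also: 0% = growth of vehicle-only cultures of the same strain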; conditions: S. cerevisiae rad50 strain growth inhibition, hits give high values
How it was run: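 Compounds were tested on a yeast strain with an engineered DNA damage repair alteration; the reported value is growth inhibition normalised to vehicle treatment.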

[6] = NCI Yeast Anticancer Drug Screen. Data for the mec2-1 strain (AID 157); conditions: S. cerevisiae mec2-1 strain, hits give high values
How it was run: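 Mutant yeast (mec2-1) grown with compound; growth inhibition relative to vehicle control reported.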

[7] = NCI Yeast Anticancer Drug Screen. Data for the rad14 strain (AID 159);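 also: 0% = growth of vehicle-treated control cultures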; conditions: S. cerevisiae rad14 strain growth inhibition, hits give high values
How it was run: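 Compound-treated yeast with a defined DNA-repair lesion; growth inhibition normalised to vehicle-treated cultures.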

[8] = NCI Yeast Anticancer Drug Screen. Data for the sgs1 mgt1 strain (AID 161);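 also: 0% = growth of cultures given vehicle only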; conditions: S. cerevisiae sgs1 mgt1 strain, hits give high values
How it was run: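 Compounds are added to genetically altered yeast, and growth is compared with cultures given vehicle alone to give percent inhibition.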

[9] = NCI Yeast Anticancer Drug Screen. Data for the CLN2oe strain (AID 163);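 also: 0% = growth of vehicle-only control cultures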; conditions: S. cerevisiae CLN2oe strain, hits give high values
How it was run: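 Compounds are applied to yeast harbouring a defined cell-cycle control change; reduced growth compared with vehicle-treated controls gives the value.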

[10] = NCI Yeast Anticancer Drug Screen. Data for the cln2 rad14 strain (AID 165);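 also: 0% = growth equal to vehicle treated cultures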; conditions: S. cerevisiae cln2 rad14 strain, hits give high values
How it was run: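 Readout is yeast growth inhibition versus vehicle-treated controls, using a strain with cln2 and rad14 alterations exposed to compound.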

[11] = NCI Yeast Anticancer Drug Screen. Data for the bub3 strain (AID 167); conditions: S. cerevisiae bub3 mutant strain, hits give high values
How it was run: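 Growth of a checkpoint-deficient yeast mutant is measured after compound exposure. Values represent inhibition relative to vehicle.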

[12] = NCI Yeast Anticancer Drug Screen. Data for the wt2 strain (AID 169);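 also: 0% = growth of vehicle-treated yeast cultures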; conditions: S. cerevisiae wt2 strain growth inhibition, hits give high values
How it was run: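 Against vehicle-treated controls, the growth of yeast exposed to each compound was compared, and the inhibition was recorded.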

[13] = NCI Yeast Anticancer Drug Screen. Data for the mlh1 strain (AID 171);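 also: 0% = growth of vehicle-treated control cultures of the same strain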; conditions: S. cerevisiae mlh1 strain growth inhibition, hits give high values
How it was run: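 Measured: yeast growth. Reference: vehicle-treated controls. Organism: strain with a defined alteration affecting DNA damage repair or cell cycle control, treated with compound.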

[14] = NCI Yeast Anticancer Drug Screen. Data for the sgs1 strain (AID 173);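 also: 0% = growth of vehicle-only control cultures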; conditions: S. cerevisiae sgs1 mutant, hits give high values
How it was run: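 Each compound was added to cultures of the altered yeast strain. Growth was recorded, and inhibition was derived by comparison with vehicle controls.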

[15] = NCI Yeast Anticancer Drug Screen. Data for the mlh1 rad18 strain (AID 175); conditions: S. cerevisiae mlh1 rad18 strain growth inhibition, hits give high values
How it was run: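 Genetically defined yeast (DNA repair-deficient) exposed to compounds; growth inhibition determined relative to vehicle.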

[16] = NCI Yeast Anticancer Drug Screen. Data for the rad18 strain (AID 177); conditions: S. cerevisiae rad18 mutant growth inhibition, hits give high values
How it was run: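 Vehicle-treated cultures served as the baseline for scoring compound-induced growth inhibition in DNA-repair-mutant yeast.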

[17] = at 5.0 µM (retest, dose inferred, filed as 0.5)
[18] = at 50.0 µM (retest, dose inferred, filed as 5.0)

Measured: growth inhibition

CCCCCCCCCCCCCCN
inactive: [1]; at 1.2 µM 8% | [1]; at 3.7 µM 1% | [1]; at 11.0 µM -3% | [1]; at 33.0 µM 23% | [2]; at 1.2 µM 4% | [2]; at 3.7 µM -5% | [2]; at 11.0 µM -1% | [2]; at 33.0 µM 6% | [3]; at 1.2 µM -9% | [3]; at 3.7 µM 18% | [3]; at 11.0 µM 32% | [3]; at 33.0 µM 64% | [4]; at 1.2 µM -2% | [4]; at 3.7 µM 1% | [4]; at 11.0 µM -5% | [4]; at 33.0 µM 52% | [5]; at 1.2 µM 11% | [5]; at 3.7 µM 17% | [5]; at 11.0 µM 11% | [5]; at 33.0 µM 52% | [6]; at 1.2 µM -10% | [6]; at 3.7 µM -5% | [6]; at 11.0 µM -9% | [6]; at 33.0 µM 38% | [7]; at 1.2 µM 20% | [7]; at 3.7 µM 20% | [7]; at 11.0 µM 14% | [7]; at 33.0 µM 15% | [8]; [17] -20% | [9]; at 1.2 µM 6% | [9]; at 3.7 µM 6% | [9]; at 11.0 µM -14% | [9]; at 33.0 µM 37% | [10]; [17] 24% | [11]; at 1.2 µM 25% | [11]; at 3.7 µM 7% | [11]; [17] 31% | [11]; at 11.0 µM 21% | [11]; at 33.0 µM 58% | [12]; at 1.2 µM 3% | [12]; at 3.7 µM -1% | [12]; at 11.0 µM 4% | [12]; at 33.0 µM 27% | [13]; at 1.2 µM -3% | [13]; at 3.7 µM 8% | [13]; at 11.0 µM 2% | [13]; at 33.0 µM 16% | [14]; at 1.2 µM 10% | [14]; at 3.7 µM 16% | [14]; at 11.0 µM 19% | [14]; at 33.0 µM 65% | [16]; at 1.2 µM -3% | [16]; at 3.7 µM 4% | [16]; at 11.0 µM 5% | [16]; at 33.0 µM 24%
active: [1]; at 100.0 µM 98% | [2]; at 100.0 µM 98% | [3]; at 100.0 µM 97% | [4]; at 100.0 µM 99% | [5]; [17] 100% | [5]; [18] 97% | [5]; at 50.0 µM 90.3% | [5]; at 100.0 µM 98% | [6]; [17] 100% | [6]; [18] 96% | [6]; at 50.0 µM 92.1% | [6]; at 100.0 µM 99% | [7]; at 100.0 µM 99% | [8]; [18] 99% | [8]; at 50.0 µM 90.8% | [9]; at 100.0 µM 98% | [10]; [18] 99% | [10]; at 50.0 µM 88.2% | [11]; [18] 99% | [11]; at 50.0 µM 90.7% | [11]; at 100.0 µM 98% | [12]; at 100.0 µM 99% | [13]; at 100.0 µM 98% | [14]; at 100.0 µM 98% | [15]; [17] 100% | [15]; [18] 97% | [15]; at 50.0 µM 91.2% | [16]; at 100.0 µM 98%

CC1(C)CC(=O)C(C(=O)Nc2cccs2)=C(O)C1
active: [1]; at 100.0 µM 99% | [2]; at 100.0 µM 99% | [3]; at 100.0 µM 98% | [4]; at 33.0 µM 92% | [4]; at 100.0 µM 98% | [5]; at 33.0 µM 70% | [5]; at 50.0 µM 88.8% | [5]; at 100.0 µM 98% | [6]; at 33.0 µM 78% | [6]; at 50.0 µM 93% | [6]; at 100.0 µM 98% | [7]; at 33.0 µM 92% | [7]; at 100.0 µM 98% | [8]; at 50.0 µM 93.3% | [9]; at 100.0 µM 99% | [10]; at 50.0 µM 89.4% | [11]; at 33.0 µM 82% | [11]; [18] 70% | [11]; at 50.0 µM 90.8% | [11]; at 100.0 µM 99% | [12]; at 100.0 µM 99% | [13]; at 33.0 µM 92% | [13]; at 100.0 µM 99% | [14]; at 33.0 µM 88% | [14]; at 100.0 µM 99% | [15]; at 50.0 µM 90.4% | [16]; at 100.0 µM 99%
inactive: [1]; at 1.2 µM -8% | [1]; at 3.7 µM 7% | [1]; at 11.0 µM 17% | [1]; at 33.0 µM 64% | [2]; at 1.2 µM 21% | [2]; at 3.7 µM 28% | [2]; at 11.0 µM 23% | [2]; at 33.0 µM 50% | [3]; at 1.2 µM -56% | [3]; at 3.7 µM -63% | [3]; at 11.0 µM -53% | [3]; at 33.0 µM 18% | [4]; at 1.2 µM 10% | [4]; at 3.7 µM 18% | [4]; at 11.0 µM 35% | [5]; at 1.2 µM 14% | [5]; at 3.7 µM 16% | [5]; [17] 26% | [5]; at 11.0 µM 18% | [5]; [18] 42% | [6]; at 1.2 µM 3% | [6]; at 3.7 µM -18% | [6]; [17] 6% | [6]; at 11.0 µM 20% | [6]; [18] 49% | [7]; at 1.2 µM -10% | [7]; at 3.7 µM 2% | [7]; at 11.0 µM 10% | [8]; [17] -5% | [8]; [18] 61% | [9]; at 1.2 µM 15% | [9]; at 3.7 µM 26% | [9]; at 11.0 µM 29% | [9]; at 33.0 µM 63% | [10]; [17] 23% | [10]; [18] 37% | [11]; at 1.2 µM 26% | [11]; at 3.7 µM 23% | [11]; [17] 16% | [11]; at 11.0 µM 41% | [12]; at 1.2 µM 4% | [12]; at 3.7 µM 14% | [12]; at 11.0 µM 17% | [12]; at 33.0 µM 60% | [13]; at 1.2 µM 1% | [13]; at 3.7 µM 4% | [13]; at 11.0 µM 30% | [14]; at 1.2 µM 8% | [14]; at 3.7 µM 23% | [14]; at 11.0 µM 38% | [15]; [17] -36% | [15]; [18] 2% | [16]; at 1.2 µM 1% | [16]; at 3.7 µM 1% | [16]; at 11.0 µM 7% | [16]; at 33.0 µM 48%
